This passage reports growth results from PubChem BioAssay (NCI).

Assay in all cases: NCI-60 one-dose screen, 48 h (100 = growth as untreated, 0 = no growth, -100 = all killed)
The test system of one assay is DU-145 prostate. As to conditions: 10 µM unless noted.
A further assay relates to K-562 leukemia. As to conditions: 10 µM unless noted.
The test system of another assay is MALME-3M melanoma. As to conditions: 10 µM unless noted.
The subject of another assay is MDA-MB-231 breast. Particulars: 10 µM unless noted.
The subject of a further assay is RXF 393 renal. As to conditions: 10 µM unless noted.
For another assay, the system named is SF-268 CNS. As to conditions: 10 µM unless noted.
In the next assay the test system is SF-295 CNS. As to conditions: 10 µM unless noted.
In the next assay the test system is SF-539 CNS. Particulars: 10 µM unless noted.
The subject of the next assay is UACC-257 melanoma. Particulars: 10 µM.
The next assay has as its system M14 melanoma. Particulars: 10 µM unless noted.

Compounds without any hit were thinned out: in the full panel of roughly 83,000, 20% have a hit.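 48-hour exposure, single concentration, 96-well plates; percent growth endpoint where 0 means no net growth. Active: below 10.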 Values without a mark were called inactive. Active and inactive are the calls of the source.

Take `CN(C)c1ncc(-c2ccc(C(F)(F)F)cc2)c(NC2CCCCCC2)n1`: the growth was 84.9% in the assay on DU-145 prostate; 28.2% in the assay with K-562 leukemia; 5.4% (active) in the assay with MALME-3M melanoma; 83.4% in the assay on MDA-MB-231 breast; 78.8% with RXF 393 renal; 80.8% in the assay on SF-268 CNS. Besides, the growth in the assay with SF-295 CNS was 32.7%; with SF-539 CNS, 97.3%; in the assay with UACC-257 melanoma, 38.1%; in the assay with M14 melanoma, 44.5%.

`O=C(N/N=C/c1c(Cl)cccc1Cl)c1ccccc1Nc1ccnc(C(F)(F)F)c1`: the growth in the assay on DU-145 prostate was 109%; with K-562 leukemia it was 78.4%; with MALME-3M melanoma it was 81%; with MDA-MB-231 breast, 73.8%; in the assay with RXF 393 renal, 49.3%; in the assay with SF-268 CNS it was 73.2%. The growth is 72.9% in the assay with SF-295 CNS, 86.6% with SF-539 CNS, 60.4% in the assay with UACC-257 melanoma and 71.6% in the assay with M14 melanoma.

For the compound `COc1cc(OC)c(C(=O)/C=C/c2cccc(C#N)c2)c(OC)c1`, the growth in the assay with DU-145 prostate is 15.3%; in the assay with K-562 leukemia, 13.7%; in the assay with MALME-3M melanoma, 35.4%; in the assay with MDA-MB-231 breast, 17.1%; in the assay on RXF 393 renal, -3.8% (active); in the assay with SF-268 CNS, 13.5%. The growth in the assay with SF-295 CNS was 1.75% (active); in the assay with SF-539 CNS, -7.41% (active); with UACC-257 melanoma, 32.2%; in the assay on M14 melanoma, 6.71% (active).

As for `Clc1cccc(Cl)c1Cn1c(-c2cncs2)nc2ccccc21`, the growth is 110% with DU-145 prostate; 35.3% in the assay with K-562 leukemia; 81% in the assay on MALME-3M melanoma; 82.5% in the assay with MDA-MB-231 breast; 95% in the assay with RXF 393 renal; 98.2% in the assay on SF-268 CNS. The growth in the assay with SF-295 CNS is 65.4%; in the assay with SF-539 CNS, 96.8%; with UACC-257 melanoma it was 76.6%; in the assay with M14 melanoma it was 89.5%.

With `CCN(CC)CCCC(C)N=c1cc(Nc2cc(=NC(C)CCCN(CC)CC)c3cc(OC)ccc3o2)oc2ccc(OC)cc12` (stereo not given), the growth in the assay on DU-145 prostate is 2.37% (active); with K-562 leukemia, -38.4% (active); in the assay on MALME-3M melanoma, -80.1% (active); in the assay on MDA-MB-231 breast it was -51.7% (active); in the assay on RXF 393 renal, -68.4% (active); in the assay on SF-268 CNS it was -32.1% (active). The growth in the assay with SF-295 CNS was -9.83% (active); in the assay on SF-539 CNS it was -90.2% (active); with UACC-257 melanoma, -79.1% (active); with M14 melanoma it was -87.9% (active).

With `CCCC(C(=O)OCC)C(C)OC(=O)OCC` (stereo not given), the growth with DU-145 prostate is 106%; in the assay on K-562 leukemia, 81.6%; in the assay on MALME-3M melanoma, 85.9%; in the assay with MDA-MB-231 breast it was 105%; in the assay with RXF 393 renal it was 96.3%; in the assay on SF-268 CNS, 96.9%. Besides, the growth with SF-295 CNS was 84.7%; with SF-539 CNS, 107%; with UACC-257 melanoma, 97.5%; in the assay on M14 melanoma, 97.6%.

With `COc1ccc(NC(=O)CSc2nc3ccc(Cl)cc3c(=O)n2-c2ccccc2C(F)(F)F)c(OC)c1OC`, the growth in the assay on DU-145 prostate is 79.1%; in the assay on K-562 leukemia it was 92.8%; in the assay with MALME-3M melanoma, 60.8%; in the assay with MDA-MB-231 breast, 54%; in the assay on RXF 393 renal it was 60.3%; in the assay with SF-268 CNS, 66.7%. Also, the growth is 60.9% in the assay with SF-295 CNS, 66.9% in the assay with SF-539 CNS, 86% with UACC-257 melanoma and 91.4% with M14 melanoma.

Turning to `CCCCCCCCCCCCCCCCC(Br)C(=O)O` (stereo not given), the growth in the assay with DU-145 prostate was 116%; with K-562 leukemia, 86.1%; with MALME-3M melanoma it was 98.3%; in the assay with MDA-MB-231 breast, 115%; in the assay on RXF 393 renal, 105%; in the assay on SF-268 CNS, 112%. The growth is 93.8% in the assay with SF-295 CNS, 86.4% in the assay on SF-539 CNS, 110% in the assay on UACC-257 melanoma and 101% with M14 melanoma.

Regarding `CCC1CCc2nc3sc(C(=O)Nc4ccccc4F)c(N)c3cc2C1` (stereo not given), the growth was 55.8% in the assay on DU-145 prostate; 37.8% in the assay with K-562 leukemia; 48.7% with MALME-3M melanoma; 69.9% in the assay on MDA-MB-231 breast; 79.6% in the assay on RXF 393 renal; 61.5% with SF-268 CNS. The growth was 46.6% in the assay with SF-295 CNS, 75% with SF-539 CNS, 57.5% in the assay with UACC-257 melanoma and 44.4% with M14 melanoma.

Take `COc1cc2c3c(c(=O)oc2cc1OS(=O)(=O)c1ccc(C(F)(F)F)cc1)CCCCC3`: the growth was 82.4% in the assay on DU-145 prostate; 97.3% with K-562 leukemia; 72.1% in the assay on MALME-3M melanoma; 68.6% with MDA-MB-231 breast; 30.1% with RXF 393 renal; 93.4% with SF-268 CNS. Moreover, the growth is 81.9% in the assay on SF-295 CNS, 64.9% in the assay with SF-539 CNS, 95.6% in the assay on UACC-257 melanoma and 83.7% in the assay on M14 melanoma.

As to `COc1cc(NCCN=C(N)NC(N)=NC(C)C)c2ncccc2c1`, the growth with DU-145 prostate was 103%; in the assay on K-562 leukemia, 55.5%; in the assay with MALME-3M melanoma, -11% (active); in the assay with MDA-MB-231 breast, 69.3%; in the assay with RXF 393 renal, 101%; with SF-268 CNS, 45.1%. For the same compound, the growth with SF-295 CNS was 108%; in the assay with SF-539 CNS, 6.08% (active); in the assay with UACC-257 melanoma it was 72.1%; in the assay on M14 melanoma it was 88.6%.

Take `O=C(CCCn1c2c(sc3ccccc32)c(=O)n2nnc(-c3ccccc3)c12)NCCc1cnc[nH]1`: the growth in the assay with DU-145 prostate was -100% (active); with K-562 leukemia it was 78.7%; in the assay with MALME-3M melanoma, -76.1% (active); in the assay with MDA-MB-231 breast it was -47.2% (active); in the assay with RXF 393 renal, -66.9% (active); with SF-268 CNS, -48.9% (active). The growth is -42.6% (active) in the assay on SF-295 CNS, -97.3% (active) with SF-539 CNS, -7.05% (active) with UACC-257 melanoma and -80.6% (active) with M14 melanoma.

Consider `CCCCCCC[C@@H](O)CC(=O)N[C@H](CCCCN)C(=O)N[C@H](Cc1c[nH]c2ccccc12)C(=O)NC(CCCCN)C(=O)N[C@H](CC(C)C)C(=O)N[C@H](Cc1ccccc1)C(=O)N[C@H](CCCCN)C(=O)N[C@H](CCCCN)C(=O)N[C@H](CC(C)C)C(=O)N1CCCC1C(=O)N[C@H](CCCCN)C(=O)N[C@H](Cc1ccccc1)C(=O)N[C@H](CC(C)C)C(=O)N[C@H](Cc1c[nH]cn1)C(=O)N[C@H](CC(C)C)C(=O)N[C@H](C)C(=O)N[C@H](CCCCN)C(=O)N[C@H](CCCCN)C(=O)N[C@H](Cc1ccccc1)C(=O)O` (stereo not given in full), for which the growth in the assay on DU-145 prostate was -77.2% (active); in the assay with K-562 leukemia, -33.3% (active); in the assay on MALME-3M melanoma it was -2.57% (active); with MDA-MB-231 breast it was -71.4% (active); with RXF 393 renal, -39% (active); in the assay with SF-268 CNS it was -54.2% (active). For the same compound, the growth in the assay on SF-295 CNS is -60.8% (active); in the assay on SF-539 CNS, -30.8% (active); in the assay with UACC-257 melanoma, -64.9% (active); in the assay with M14 melanoma it was -43.4% (active).
